HTT aggregate – mutant huntingtin aggregation inhibition | AID 1688 | 220,000 tested, 1.1% active | PC12 HttQ103-GFP aggregates, Acumen cytometry, 40 h | Potency, µM (top dose mostly 46.1 µM), for inactives: top-dose activity change, negative = inhibition, hits mostly inhibitors; active = well fitted curve in the direction sought with a large enough effect; inconclusive = small, poorly fitted or top-dose-only effect, or another doubt; inactive = no such curve, though single readings can be large; an effect the other way counts as inactive or inconclusive; note: % is set by controls: 0 for no effect and ±100 for the full control effect; nearly all actives have a fitted effect of over 60% in size
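Multiplexed with ATP-based cell death, this channel scores GFP aggregates in PC12 cells expressing inducible HTTex1-Q103-GFP. Induction used 100 nM tebufenozide; compounds were tested in concentration series.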
KDM4E inh – inhibitors of human JMJD2E histone demethylase. 230,000 tested, 1.6% active. JMJD2E catalytic domain, FDH-coupled NADH fluorescence (FDH is formaldehyde dehydrogenase). B2RXH2. Potency, µM (top dose mostly 57.1 µM), for inactives: at the top dose activity change, negative = inhibition, usual class: inhibitors;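 note: 0% = wells with enzyme and -100% = buffer wells without enzyme; nearly all actives have a fitted effect of over 50% in size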
Target sequence (B2RXH2 1-337 limits assumed): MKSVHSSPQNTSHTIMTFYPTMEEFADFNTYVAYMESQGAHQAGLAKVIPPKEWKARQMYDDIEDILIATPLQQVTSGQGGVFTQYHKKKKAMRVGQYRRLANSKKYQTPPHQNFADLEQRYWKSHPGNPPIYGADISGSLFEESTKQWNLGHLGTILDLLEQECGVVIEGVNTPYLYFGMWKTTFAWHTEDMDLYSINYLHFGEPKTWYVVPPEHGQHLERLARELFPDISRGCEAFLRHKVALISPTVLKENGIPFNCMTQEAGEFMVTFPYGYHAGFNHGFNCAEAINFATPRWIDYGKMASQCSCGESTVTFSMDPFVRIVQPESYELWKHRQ
LMNA splice mod – LMNA splicing modulation; HeLa LMNA splicing GFP/RFP minigene ratio, 48 h; Potency, µM (titrated, usually from 46.1 µM), for inactives: at the highest dose ratio change, negative = inhibition, most hits filed as inhibitors; 200,000 tested, 0.01% active; active = well fitted inhibition curve with a large enough effect in the signal ratio, with a control signal flat, not every such curve was filed as active; inconclusive = small, poorly fitted or top-dose-only effect, or effect the other way, or a change in a side signal; the % refers to the signal ratio; note: % is set by controls: 0 for no effect and ±100 for the full control effect
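S3 HeLa stable clones carrying a lamin A-EGFP splicing minigene plus DsRed2 were seeded at 600 cells/well in Opti-MEM with 2% FBS, pin-dosed and incubated 48 h at 37°C. Acumen cytometry (488 nm) gave the GFP/RFP total-intensity ratio.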
ALDH1A1 inh – ALDH1A1 (human) enzyme inhibition. AID 1030. 220,000 tested, 7.3% active. Potency, µM (titrated, usually from 75.3 µM), for inactives: at the highest dose activity, negative = inhibition, actives largely listed as inhibitors. Purified ALDH1A1, NADH fluorescence, propionaldehyde substrate. P00352;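 note: plate controls were no enzyme wells and a reference inhibitor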
HTT cytoprotect – Huntington cell model cytoprotection by ATP luminescence. 230,000 tested, 0.14% active. PC12 HTT-Q103 induced, cytoprotection, ATP luminescence, 40 h. Potency, µM (titrated, usually from 56.4 µM), without a hit: cytoprotection (ATP increase), most hits filed as activators; active = well fitted curve in the direction sought with a large enough effect; inconclusive = small, poorly fitted or top-dose-only effect, or another doubt; inactive = no such curve, though single readings can be large; an effect the other way counts as inactive or inconclusive; note: % of control where 0% means no effect; nearly all actives have a fitted effect of over 45% in size
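PC12 cells with ecdysone-inducible HTT exon 1 Q103-GFP, induced with 100 nM tebufenozide and co-treated with library compounds in a dose series (1536-well, 1500 cells/well). Cytoprotection read as ATP content by ATPlite luminescence.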
HPGD inh – inhibitors of human 15-hydroxyprostaglandin dehydrogenase (HPGD); P15428; purified HPGD, NADH fluorescence kinetic, PGE2 substrate; Potency, µM, without a hit: at the top dose activity change, negative = inhibition, usual class: inhibitors; 150,000 tested, 4.3% active; note: % is set by controls: 0 for no effect and ±100 for the full control effect
Target sequence (P15428 whole entry, looked up): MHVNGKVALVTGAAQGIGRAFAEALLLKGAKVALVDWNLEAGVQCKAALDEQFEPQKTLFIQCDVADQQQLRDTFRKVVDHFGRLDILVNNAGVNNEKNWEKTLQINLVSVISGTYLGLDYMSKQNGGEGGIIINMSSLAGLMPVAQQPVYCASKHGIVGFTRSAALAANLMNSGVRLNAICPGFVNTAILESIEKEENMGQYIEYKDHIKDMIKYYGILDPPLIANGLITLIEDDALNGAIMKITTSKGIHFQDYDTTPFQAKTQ
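20 nM HPGD preincubated 15 min at room temperature with compound in 50 mM Tris-HCl pH 8, 0.01% Tween 20. Started with 1 mM NAD+ and 30 uM prostaglandin E2; NADH fluorescence (360/450 nm) read 5 times over 30-s intervals, last minus first.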
* hit, by the source's call; [ ] = remark or other dose. In the library only some 9.2% were active in any assay of this set; here they are far more common. Unless noted, calls come from the whole dose curve; as a rule, active = well fitted inhibition curve with a large enough effect (not every such curve was filed as active); inconclusive = small, poorly fitted or top-dose-only effect, or another doubt; inactive = no such curve, though single readings can be large or run the other way. Potency is the fitted concentration of half-maximal effect.

For O=C(NC(=S)Nc1c(F)cc(F)cc1Br)c1ccc2c(c1)OCCO2 the results were HTT aggregate 11%, KDM4E inh -20%, ALDH1A1 inh inconclusive and HTT cytoprotect -21%.
Screening COc1cccc(CCc2nnc(CCC(=O)N3CCN(Cc4ccccn4)CC3)o2)c1 returned HTT aggregate 34%[9.22 µM], KDM4E inh inconclusive, ALDH1A1 inh 8.9µM* and HTT cytoprotect -5%[10 µM].
`CCOC(=O)c1c(N2C(=O)C3C4C=CC(O4)C3C2=O)sc2c1CCCC2` (centres undefined) gave HTT aggregate 25%, KDM4E inh 2%, LMNA splice mod -11%, ALDH1A1 inh 2.2µM*, HTT cytoprotect -17% and HPGD inh 16µM*.
Screening S=C(Nc1ccc(Cl)cc1Cl)NC1CCN(Cc2ccccc2)CC1 returned HTT aggregate 5%, KDM4E inh -4%, LMNA splice mod inconclusive, ALDH1A1 inh 8.9µM*, HTT cytoprotect 25%[10 µM] and HPGD inh -4%.
`Cc1cccn2c(=O)c(/C=C(\C#N)S(=O)(=O)c3ccccc3)c(N3CCCCC3)nc12` gave HTT aggregate 1%[9.22 µM], KDM4E inh inconclusive and HTT cytoprotect -4%[10 µM].
Screening Nc1cccn2c(-c3ccc(Cl)c(Cl)c3)cnc12 returned HTT aggregate 4%, KDM4E inh 20µM*, LMNA splice mod -2%[46 µM], ALDH1A1 inh 25µM* and HTT cytoprotect 6%[10 µM].
For COCCCNc1oc(COc2ccc(Cl)cc2Cl)nc1C#N the results were HTT aggregate 15%, KDM4E inh inconclusive, LMNA splice mod 0%, ALDH1A1 inh 0%, HTT cytoprotect -29% and HPGD inh 28µM*.
Cc1cc(NC(=O)CSc2nccn2C)no1 was read as HTT aggregate 22%, KDM4E inh -1% and ALDH1A1 inh 7%.
Cc1cccc(C2(c3cccc(C)c3)CC2C(=O)NCC2CCCO2)c1 (centres undefined) was read as HTT aggregate 5%, KDM4E inh -6%, LMNA splice mod 7%, ALDH1A1 inh 14%, HTT cytoprotect 13%[10 µM] and HPGD inh -8%.
Screening CCc1ccc2nc(N(Cc3cccnc3)C(=O)c3cccs3)sc2c1 returned LMNA splice mod -2%[46 µM].
`CC(C(=O)Nc1ccccc1-c1ccccc1)N1CCCCC1` (centres undefined) gave HTT aggregate 12%[9.22 µM], KDM4E inh 3%, LMNA splice mod 12%, ALDH1A1 inh 20µM*, HTT cytoprotect 1% and HPGD inh -17%.
Screening COc1ccc(Br)cc1/C=c1\sc2nc(-c3ccco3)nn2c1=O returned HTT aggregate 5%, KDM4E inh -8%, LMNA splice mod 7%, ALDH1A1 inh 28µM*, HTT cytoprotect 15%[10 µM] and HPGD inh 14µM*.
Screening O=C(NCCOc1ccccc1)c1ccc2c(c1)OCO2 returned HTT aggregate -16%, KDM4E inh -7%, LMNA splice mod 1%, ALDH1A1 inh -2%, HTT cytoprotect -53% and HPGD inh -3%.
`COc1ccccc1CNC(=O)c1cccs1` gave HTT aggregate 3%, KDM4E inh -1%, LMNA splice mod 2%, ALDH1A1 inh 11%, HTT cytoprotect -9% and HPGD inh 16µM*.
`Cn1c(SCC(=O)c2ccc(F)cc2)nnc1-c1ccccc1N` gave HTT aggregate inconclusive, KDM4E inh -3%, LMNA splice mod inconclusive, ALDH1A1 inh -9%, HTT cytoprotect -7% and HPGD inh -14%.
Cc1cccc(CNC(=O)CCc2nnc(C3CCCCC3)o2)c1 was read as HTT aggregate -6%, KDM4E inh -5%, ALDH1A1 inh 1% and HTT cytoprotect -38%.
For Cn1nc(-c2ccccn2)nc2c(=O)n(C)c(=O)nc1-2 the results were HTT aggregate inconclusive, KDM4E inh 7.1µM*, LMNA splice mod inconclusive and HTT cytoprotect -45%[10 µM].
`Cc1cc(/C=N/NC(=O)c2ccc(O)cc2)c(C)n1C1CC1` gave HTT aggregate 21%, KDM4E inh -24%, ALDH1A1 inh -6% and HTT cytoprotect -52%.
`CC(C)(C)C(=O)NC(NC(=O)C(C)(C)C)c1ccc([N+](=O)[O-])cc1` gave HTT aggregate 8%, KDM4E inh 11%, LMNA splice mod 10%, ALDH1A1 inh 6% and HPGD inh -8%.
Screening CCOC(=O)c1ccc(NC(=S)N2CCSC2c2c(F)cc(F)cc2F)cc1 (centres undefined) returned HTT aggregate -3%, KDM4E inh -2%, LMNA splice mod inconclusive, ALDH1A1 inh -3%, HTT cytoprotect -3%[10 µM] and HPGD inh -5%.
Screening CC(=O)Nc1ccc(NC(=O)Cn2cnc3c(cnn3C(C)(C)C)c2=O)cc1 returned HTT aggregate 22%, KDM4E inh 5%, LMNA splice mod -6%, ALDH1A1 inh 16µM*, HTT cytoprotect 5%[1.9 µM] and HPGD inh 1%.
`COc1ccc2[nH]c(C)c(C(=O)CN3CCc4cc(OC)c(OC)cc4C3)c2c1` gave HTT aggregate -6%, KDM4E inh -2%, LMNA splice mod -7%, ALDH1A1 inh 10µM* and HTT cytoprotect 9%.
Cc1ccc(C(=O)CSc2nnc(-c3ccccc3N)n2C)cc1 was read as HTT aggregate 13%, KDM4E inh 3%, LMNA splice mod inconclusive, ALDH1A1 inh 11µM*, HTT cytoprotect -9% and HPGD inh -22%.
c1ccc(OCCCCN2CCOCC2)cc1 was read as HTT aggregate 5%, KDM4E inh -6%, LMNA splice mod 13%, ALDH1A1 inh 4%, HTT cytoprotect -1% and HPGD inh -10%.
O=C1c2ccccc2S(=O)(=O)N1CC1CC(c2ccc(Cl)cc2)=NO1 (centres undefined) was read as HTT aggregate 11%, KDM4E inh -3%, LMNA splice mod inconclusive, ALDH1A1 inh 5.6µM* and HPGD inh 18µM*.
Screening COc1ccc(C(C)=O)cc1COC(=O)c1cc(C)oc1C returned HTT aggregate -15%, KDM4E inh 10%, LMNA splice mod -1%, ALDH1A1 inh 18µM*, HTT cytoprotect -14%[0.074 µM] and HPGD inh -9%.

Source: PubChem BioAssay
